Records with an inconclusive call do not appear. Unmarked numbers belong to inactive results. Activity calls are given as the source filed them. Calls come from the whole dose curve; as a rule, active = well fitted cell-killing curve with a large enough effect; inconclusive = small, poorly fitted or top-dose-only effect, or effect the other way; inactive = no such curve, though single readings can be large or run the other way.
What follows are molecules tested on Tov-21-G (assay: Confirmatory qHTS for gynecologic anti-cancer compounds from libraries of approved drugs and bioactive compounds). Details: gynecologic cancer cell panel viability, ATPlite luminescence, 48 h; series mostly up to 57.7 µM; activity change, negative = viability loss: at the top concentration.
Procedure, shortened: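 1,000 cells/well; 16 h pre-incubation 37 C, 5% CO2; pin-transferred cpd in DMSO, 11 conc (1:3), 57.5 uM–0.977 nM; 48 h; ATPlite, 15 min RT; luminescence → IC50.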
% is set by controls: 0 for no effect and ±100 for the full control effect; potency is the fitted concentration of half-maximal effect.
Note: nearly all actives have a fitted effect of over 55% in size.

| SMILES | Potency | activity change, negative = viability loss [%] |
| --- | --- | --- |
| Cc1sc2c(c1C)C(c1ccc(Cl)cc1)=NC(CC(=O)OC(C)(C)C)c1nnc(C)n1-2 (stereo unspecified) | 1.22 µM (active) | – |
| CCN1CCN(C(=O)Cc2ccc(Nc3ncc(F)c(Nc4ccc(C(=O)Nc5ccccc5Cl)cc4)n3)cc2)CC1 | – | -3.78 |
| CCNC(=O)C[C@@H]1N=C(c2ccc(Cl)cc2)c2cc(OC)ccc2-n2c(C)nnc21 | 0.685 µM (active) | – |
| O=C(O)Cc1ccccc1 | – | 25.4 |
| CCOc1ccccc1-n1c(C(C)N2CCN(C(=O)COc3ccc(Cl)cc3)CC2)nc2ccccc2c1=O (stereo unspecified) | 1.72 µM (active) | – |
| C/C=C(/C)C(=O)O[C@H]1C(C)=C2[C@H]([C@@H]1OC(=O)CCCCCCC)[C@@](C)(OC(C)=O)C[C@H](OC(=O)CCC)[C@@]1(O)[C@H]2OC(=O)[C@@]1(C)O | 13.7 µM (active) | – |

Reference: PubChem BioAssay AID1345085 (National Center for Advancing Translational Sciences (NCATS), 2018)
